Measurements taken from PubChem BioAssay (NCI).
This is part of a sample that, as a whole, favours compounds with a hit. Of some 83,000 tested, about 20% had one in any assay.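 Compound tested at a single concentration for 48 hours in 96-well plates; a percent growth value below 10 was scored as active.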 Values without a mark were called inactive. Calls of active or inactive are those of the source.

Tests used:
Assay in all cases: NCI-60 one-dose screen, 48 h (100 = growth as untreated, 0 = no growth, -100 = all killed)
Conditions in all cases: 10 µM
NCI-H23 lung = test system: NCI-H23 lung
NCI-H226 lung = test system: NCI-H226 lung
NCI-H322M lung = test system: NCI-H322M lung
HOP-62 NSCLC = test system: HOP-62 NSCLC
NCI-H460 lung = test system: NCI-H460 lung
HOP-92 NSCLC = test system: HOP-92 NSCLC
A549/ATCC NSCLC = test system: A549/ATCC NSCLC
COLO 205 colon = test system: COLO 205 colon
NCI-H522 lung = test system: NCI-H522 lung
786-0 renal = test system: 786-0 renal

Compound | growth (NCI-H23 lung) | growth (NCI-H226 lung) | growth (NCI-H322M lung) | growth (HOP-62 NSCLC) | growth (NCI-H460 lung) | growth (HOP-92 NSCLC) | growth (A549/ATCC NSCLC) | growth (COLO 205 colon) | growth (NCI-H522 lung) | growth (786-0 renal)
CC(C)C1CCCCC1O (centres undefined) | 95.4% | 112% | 124% | 102% | 109% | 101% | 102% | 108% | – | –
Cc1c(O)cccc1O | 106% | 93.4% | 90.3% | 92% | 114% | – | 122% | – | 73.1% | 102%
CC(C)OC(C(=O)O)c1ccccc1 (centres undefined) | 101% | 108% | 117% | 91.1% | 109% | 81.3% | 105% | 111% | – | –
COC(=O)c1cccc(Br)c1 | 102% | 106% | 97.5% | 92% | 109% | – | 116% | 121% | 102% | 110%
COc1cc(CN)ccc1O | 99.4% | 99.8% | 89.7% | 98.3% | 91.4% | – | 98.6% | – | 88% | 100%
CCc1nn(Cc2ccccc2)c2nc(C)c(CCc3ccccc3)c(Cl)c12 | 101% | 90.7% | 79.5% | 104% | 90.8% | 9.07% (active) | – | 110% | – | 85%
CC(O)COc1ccc(-c2ccccc2)cc1 (centres undefined) | 108% | 104% | 112% | 102% | 99.2% | 92.7% | 107% | 110% | – | –
CC1=NN(c2ccccc2)C(=O)/C1=C\N1CC(=O)NC1=S | 98.1% | 98.4% | 108% | 99.5% | 98.6% | – | 100% | – | 81.7% | 104%
CCc1ccc(/C(C#N)=C/C=C/c2ccccc2)cc1 | 33.4% | 67.3% | 32.7% | 34.4% | 13.7% | – | 28.7% | -15% (active) | -39.4% (active) | 63.2%
O=C(O)c1cccc([N+](=O)[O-])c1O | 98.9% | 104% | 97.3% | 96% | 104% | – | 111% | – | 101% | 102%
c1cc2cccc3c4cccc5cccc(c(c1)c23)c54 | 101% | 98.8% | 119% | 97.7% | 109% | 89.6% | 125% | 104% | – | –
OCCN1CCOCC1 | 115% | 112% | 125% | 104% | 104% | 115% | 104% | 119% | – | –
CCN(CC)CCNc1ccc(CO)c2sc3ccccc3c(=O)c12 | 44.9% | 35.9% | 50.9% | 43.3% | 14.5% | – | 24.2% | 11.9% | -17.8% (active) | 49.6%
CCCC(=O)c1cc(C)ccc1OC | 108% | 99.7% | 126% | 101% | 106% | 81.5% | 111% | 112% | – | –
CC1NC(=O)NC1CCCCCC(=O)O (centres undefined) | 100% | 103% | 132% | 104% | 111% | 72.9% | 94.9% | 110% | – | –
CN(C)c1ccc2nc3ccc(=N)cc-3sc2c1 | 14.7% | 77.1% | 85.4% | 54.4% | 56.7% | – | 13.6% | – | 14.7% | 66.2%
CCCCCCCCOC(=O)c1ccccn1 | 91.5% | 104% | 98.9% | 93.5% | 109% | 107% | 107% | 106% | – | –
